Compound activity from PubChem.
Sampled rows, rich in hits. Any-hit rate of the full collection: about 6.5%.
VACV Venus inh: inhibitors of vaccinia virus (Venus reporter); Potency, µM (series often up to 36.5 µM), for inactives: at the top dose activity change, negative = inhibition, most hits filed as inhibitors; Vaccinia virus Venus reporter expression, fluorescence; 0.46% of 330,000 active; calls by dose curve; tested in A549 cells; further: potency means the concentration at half of the fitted maximal effect; nearly all actives have a fitted effect of over 30% in size
HCMV antiviral: human cytomegalovirus inhibition | HFF cells, HCMV-luciferase reporter, 72 h; hits give low values | activity change, negative = inhibition, % at 57.5 µM | 4.5% of 410,000 active; in the data active means activity change below about -60%; inconclusive means no clear call, values can overlap the other calls; inactive means above about -39%
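Luciferase read-out from HCMV-luciferase-infected HFFs (MOI 1 PFU/cell) 72 h post infection at 37C; compounds added after 16 h cell attachment; activity normalized between buffer-only basal and Salinomycin (10uM) inhibitor controls.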
LASV entry inh: Lassa virus entry inhibition. Lassa virus pseudotype entry inhibition, cell reporter. Potency, µM (titrated, usually from 37.9 µM), without a hit: top-dose activity change, negative = inhibition, usual class: inhibitors. 1.2% of 300,000 active; calls by dose curve; tested in HEK293 cells; further: potency means the concentration at half of the fitted maximal effect; nearly all actives have a fitted effect of over 50% in size
FMDV inh: antivirals against foot and mouth disease virus; FMDV antiviral cell-based qHTS; Potency, µM (top dose mostly 57.9 µM), for the others: at the top dose activity change, negative = inhibition, actives largely listed as inhibitors; 1.2% of 410,000 active; AID 1159524; calls by dose curve; tested in HEK293T cells; further: read-out not given here; potency means the concentration at half of the fitted maximal effect; nearly all actives have a fitted effect of over 45% in size
VACV mCherry inh: vaccinia inhibition (mCherry reporter) | Vaccinia virus mCherry reporter infection, fluorescence | Potency, µM (series often up to 36.5 µM), inactives show top-dose activity change, negative = inhibition, most hits filed as inhibitors | 0.63% of 310,000 active | AID 720579; calls by dose curve; tested in A549 cells; further: potency means the concentration at half of the fitted maximal effect; nearly all actives have a fitted effect of over 35% in size
MARV entry inh: blocks Marburg virus binding to or entry into cells; Marburg virus pseudotyped entry inhibition, cell reporter; Potency, µM (doses to about 37.8 µM), for inactives: top-dose activity change, negative = inhibition, usual class: inhibitors; 1.8% of 300,000 active; calls by dose curve; tested in HEK293 cells; further: potency means the concentration at half of the fitted maximal effect
Numbers without * were called inactive; i = inactive; u = inconclusive; x = not tested or not shown; ! = not confirmed by another sample; [ ] = remark or other dose. On the % scale 0 is the no-effect control and ±100 the full control effect.

SMILES	VACV Venus inh	HCMV antiviral	LASV entry inh	FMDV inh	VACV mCherry inh	MARV entry inh
Cc1ccc(C(=O)Nc2ccc(NC(=O)c3ccco3)c(C)c2)cc1	-7%	-27	u	8%	76%	u
Fc1ccc(C2=CCN(C(c3cccs3)c3nnnn3CCc3ccccc3)CC2)cc1 (configuration not stated)	u	u	u	-6%	u	-2%[46.1 µM]
COC(=O)C(Nc1cc(OC)ccc1OC)(c1ccccc1)C(Nc1cc(OC)ccc1OC)c1ccc(C(F)(F)F)cc1 (configuration not stated)	x	-32	x	x	x	x
Nc1ncc(Br)cc1S(=O)(=O)Nc1cc(C(F)(F)F)cc(C(F)(F)F)c1	u	-101*	14µM*	-9%	u	u
NC(Cc1ccc(O)c([N+](=O)[O-])c1)C(=O)O (configuration not stated)	-6%	-1	-1%	-24%	i	9%
Fc1ccc(Nc2nccc(-c3c(-c4ccc(C(F)(F)F)cc4)nn4ncccc34)n2)cc1F	x	x	-4%	x	x	x
O=C(CC1N=C2c3ccccc3N=C(SCc3cccc(F)c3)N2C1=O)NCc1cccs1 (configuration not stated)	-24%	-3	9%[46.1 µM]	-21%	-28%	x
CCc1ccc(/C=C2/Sc3ccccc3N(CC(=O)NCCCN3CCOCC3)C2=O)cc1	x	-60*	x	-4%	x	x
O=C1N(Cc2cccc(Cl)c2)C[C@@H]2C[C@@H](c3cccn3-c3cccnc3)N3CCC[C@@]123	-11%	-86*	u	u	-13%	13µM*
O=C(Cc1ccc(Cl)cc1)NCCc1csc2nc(-c3ccccc3F)nn12	-22%	-16	5%[46.1 µM]	-12%	-11%	x
Cc1cccc(NC(=O)Nc2ccc(C#N)cc2)n1	u	-84*	x	30%	u	1%
Cc1cccc(CC2S/C(=N/c3ccccn3)NC2=O)c1 (configuration not stated)	-18%	-65*	u	-4%	x	7%
Cc1ccccc1Cn1cc(S(=O)(=O)c2ccc(F)cc2)c(=O)c2cc3c(cc21)OCO3	1%	13	1%[46.1 µM]	-2%	0%	4%[46.1 µM]
COc1ccc(NC(=O)C2=CC(c3ccc(C)cc3)=NS(=O)(=O)N2C)cc1OC	-11%	-62*	x	u	i	x
O=[N+]([O-])c1ccc(O)c(-c2cc(C(F)(F)F)nc(-c3ccccc3)n2)c1	x	-101*	x	u	x	3%
CCOC(=O)c1c(C)[nH]c(C(=O)C(C)Cl)c1C (configuration not stated)	u	1	-11%	-14%	u	u
CCCCN(CCCC)Cc1cc(=O)oc2cc(C)cc(C)c12	1%	-20	1%[46.1 µM]	-17%	14%	x
Cc1nc(Nc2nc3ccccc3o2)nc2c1CCC2	x	-29	u	u	x	7.3µM*
CCOC(=O)Cn1cc(/C=C/[N+](=O)[O-])c2ccccc21	x	-74*	x	28µM*	x	x
COC(=O)C1N2C(=O)N(C)[C@H](C(=O)OC)[C@H]2SC1(C)C (some centres not stated)	-7%	x	x	x	i	x
Cc1ccc2nc(/C(C#N)=C/c3ccc(O)c(O)c3)[nH]c2c1	35%	90	u	1%	5.6µM*	u
COc1ccc([C@H]2SCC(=O)Nc3c2c(=O)[nH]n3C2CCCCC2)cc1	x	x	x	x	x	0%
NC(=S)c1ccc[n+]([C@@H]2O[C@@H](COP(=O)([O-])OP(=O)(O)OC[C@H]3O[C@@H](n4cnc5c(N)ncnc54)[C@H](OP(=O)(O)O)[C@@H]3O)C(O)C2O)c1 (some centres not stated)	x	x	14%	x	x	23%
COCCOCCOCCC(=O)N[C@@H]1C[C@@H]2CC[C@@]1(C)C2(C)C	x	x	x	x	x	-1%
O=[N+]([O-])c1ccccc1/C=C/C=N/n1c(-c2cc(-c3ccccc3)n[nH]2)n[nH]c1=S	-15%	-7	-28%	-8%	-26%	-26%[46.1 µM]
SMILES	VACV Venus inh	HCMV antiviral	LASV entry inh	FMDV inh	VACV mCherry inh	MARV entry inh
CNc1ccccc1C(C)(C)c1cc(-c2cccc(Br)c2)no1	89%	u	u	u	i	u
CCc1cc(C(=O)N(C)CC(=O)Nc2c(Cl)cccc2Cl)sc1C	-11%	-67*	8.9µM*	-19%	i	u
O=C(Cc1cccc2ccccc12)NCC(=O)N1CCN(Cc2cccc(C(F)(F)F)c2)CC1	x	-62*	x	u	x	x
Oc1c(N=Nc2nn[nH]n2)ccc2ccccc12	u	-85*	x	u	u	x
COc1ccc(Nc2cc(C)nc3ccc(C)cc23)cc1	-8%	-33	x	-5%	-13%	x
COc1ccc(C(=O)Nc2ccc(NC(=O)c3cccs3)cc2)cc1Cl	x	-76*	6%	8%	x	26%
OC(CN1CCN(c2ccc(F)cc2)CC1)c1ccc(Cl)cc1 (configuration not stated)	-3%	-18	10%[46.1 µM]	-16%	i	u
O=C(Nc1cccc(NC(=O)c2ccco2)c1)c1cccc(Br)c1	-21%	-90*	u	-13%	-23%	15%[46.1 µM]
Cc1ccc(CCNC(=O)c2sc3ncccc3c2-n2c(C)ccc2C)cc1	-17%	33	-10%[46.1 µM]	-25%	-17%	x
c1ccc(CCNc2nc(-c3ccccn3)nc3ccccc23)cc1	-16%	-103*	u	u	-23%	u
O=C(Nc1ccc(Cl)cc1)Nc1ccc(N2CCCC2)c(S(=O)(=O)Nc2ccccc2Cl)c1	u	-99*	5µM*	-9%	u	1.6µM*
CCOC(=O)c1c(-n2c(C)cc(C=O)c2C)sc2c1CCCC2	x	-23	9.2µM*	0%	x	12µM*
O=C(NCc1ccccc1)c1cc(C2CCCCN2S(=O)(=O)c2ccccc2)on1 (configuration not stated)	-8%	-19	x	1%	28%	x
CCOc1cc(CNC(C)(C)CO)cc(Br)c1OCc1ccc(Cl)cc1Cl	u	4	u	u	u	18µM*
O=C(CCl)N(CCCNC(=O)C(F)(F)F)c1ccc([N+](=O)[O-])cc1	-9%[7.34 µM]	-101*	3%	20µM*	i[7.34 µM]	-17%[46.1 µM]
O=C(c1ccc2c(=O)n(CC3CCCO3)c(=S)[nH]c2c1)N1CCN(C(=O)c2ccco2)CC1 (configuration not stated)	-16%	x	x	x	-24%	x
Cc1cccc(OCC(=O)Nc2ccc3c(c2)nc(CCN2CCCCC2)n3C)c1	x	-86*	x	-3%	x	x
O=C(Nc1ccc(F)cc1)N1CC(=O)N2[C@H](CO)[C@@H](c3ccc(Br)cc3)[C@H]2C1	x	-1	x	x	x	x
CC1(NCc2ccc(Cl)cc2)COP(=O)(NCc2ccccc2)OC1 (configuration not stated)	-19%	-83*	6%	-7%	i	-8%
Cc1cccc(C)c1N=C1NN=C(c2ccccc2F)CS1	-15%	0	0%	-20%	-3%	u
COc1ccc(NS(=O)(=O)c2ccc(N3CCOCC3)c(N)c2)cc1	x	-70*	x	u	x	x
COc1ccc(CC(=O)Nc2sc3c(c2C(=O)Nc2c(C)cccc2C)CCCCC3)cc1	u	-70*	-18%[46.1 µM]	-21%	u	14%[46.1 µM]
O=C(c1ccc2c(=O)n(CCc3ccccc3)c(=O)[nH]c2c1)N1CCN(c2ccccc2)CC1	-2%	x	u	-26%	-4%	10%[46.1 µM]
O=C(Oc1c(CN2CCOCC2)cc(Cl)c2cccnc12)c1ccccc1Cl	5.6µM*	-98*	u	-19%	3.5µM*	u
